This is part of a sample that, as a whole, favours compounds with a hit. Of some 79,000 tested, about 15% had one in any assay. Activity calls are given as the source filed them. Rule as the data show it: active = growth inhibition above about 70%; inactive = the rest.
Columns and labels:
[1] = NCI Yeast Anticancer Drug Screen. Data for the mec2-1 strain (AID 157); conditions: S. cerevisiae mec2-1 strain, active compounds read high
Method in brief: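 Using mec2-1 yeast: add compound, measure growth, express inhibition versus vehicle-treated cultures.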

[2] = NCI Yeast Anticancer Drug Screen. Data for the sgs1 mgt1 strain (AID 161);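 also: 0% = growth of cultures given vehicle only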; conditions: S. cerevisiae sgs1 mgt1 strain, active compounds read high
Method in brief: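 This yeast growth screen uses a strain with defined DNA-repair lesions; compound-treated growth is compared with vehicle-treated growth.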

[3] = NCI Yeast Anticancer Drug Screen. Data for the CLN2oe strain (AID 163);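 also: 0% = growth of vehicle-only control cultures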; conditions: S. cerevisiae CLN2oe strain, active compounds read high
Method in brief: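 Whole-cell yeast growth assay. A strain engineered for altered cell-cycle control received compound, and inhibition relative to vehicle-treated cultures was recorded.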

[4] = NCI Yeast Anticancer Drug Screen. Data for the cln2 rad14 strain (AID 165);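 also: 0% = growth equal to vehicle treated cultures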; conditions: S. cerevisiae cln2 rad14 strain, active compounds read high
Method in brief: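 Yeast strain cln2 rad14, bearing defects in cell cycle control and DNA repair, serves as the test system; values reflect growth inhibition compared with vehicle.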

[5] = NCI Yeast Anticancer Drug Screen. Data for the bub3 strain (AID 167); conditions: S. cerevisiae bub3 mutant strain, active compounds read high
Method in brief: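 Inhibition values come from growth of compound-treated mutant yeast normalised to vehicle-treated controls.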

[6] = NCI Yeast Anticancer Drug Screen. Data for the wt2 strain (AID 169);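 also: 0% = growth of vehicle-treated yeast cultures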; conditions: S. cerevisiae wt2 strain growth inhibition, active compounds read high
Method in brief: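 Treated yeast vs. vehicle-treated yeast: growth inhibition determined.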

[7] = NCI Yeast Anticancer Drug Screen. Data for the mlh1 strain (AID 171);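 also: 0% = growth of vehicle-treated control cultures of the same strain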; conditions: S. cerevisiae mlh1 strain growth inhibition, active compounds read high
Method in brief: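 A yeast strain with a defined genetic lesion serves as the test organism. Cultures receive compound or vehicle, and growth is measured.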

[8] = NCI Yeast Anticancer Drug Screen. Data for the mlh1 rad18 strain (AID 175); conditions: S. cerevisiae mlh1 rad18 strain growth inhibition, active compounds read high
Method in brief: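 Steps: expose repair-defective yeast to compound; measure growth; express inhibition against vehicle-treated controls.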

[9] = NCI Yeast Anticancer Drug Screen. Data for the rad18 strain (AID 177); conditions: S. cerevisiae rad18 mutant growth inhibition, active compounds read high
Method in brief: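 Measured value is growth inhibition of a yeast strain bearing a DNA repair alteration, referenced to vehicle-treated cells.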

[10] = NCI Yeast Anticancer Drug Screen. Data for the rad52 strain (AID 147);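 also: 0% = growth of vehicle-treated control cultures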; conditions: S. cerevisiae rad52 mutant growth inhibition, active compounds read high
Method in brief: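 Here a repair-compromised yeast strain receives each compound; its growth is then quantified and normalised to vehicle-only controls.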

[11] = NCI Yeast Anticancer Drug Screen. Data for the wt1 strain (AID 149);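 also: 0% = growth of vehicle-treated wt1 cultures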; conditions: S. cerevisiae wt1 strain (SPY 50644) growth inhibition, active compounds read high
Method in brief: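 Vehicle-normalised growth inhibition; strain wt1; compound exposure.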

[12] = NCI Yeast Anticancer Drug Screen. Data for the rad50EPP+ strain (AID 151);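 also: 0% = growth of vehicle-treated control cultures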; conditions: S. cerevisiae rad50 mutant strain, active compounds read high
Method in brief: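 Read-out is yeast growth inhibition relative to vehicle; cells used were the rad50EPP+ strain.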

[13] = NCI Yeast Anticancer Drug Screen. Data for the mgt1 strain (AID 153); conditions: S. cerevisiae mgt1 mutant growth inhibition, active compounds read high
Method in brief: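 Measured: inhibition of mgt1 yeast growth by compound, normalized to vehicle-treated cultures.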

[14] = NCI Yeast Anticancer Drug Screen. Data for the rad14 strain (AID 159);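 also: 0% = growth of vehicle-treated control cultures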; conditions: S. cerevisiae rad14 strain growth inhibition, active compounds read high
Method in brief: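 Vehicle-treated cultures served as the baseline for growth inhibition of a DNA repair-mutant yeast strain exposed to each compound.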

[15] = NCI Yeast Anticancer Drug Screen. Data for the sgs1 strain (AID 173);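 also: 0% = growth of vehicle-only control cultures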; conditions: S. cerevisiae sgs1 mutant, active compounds read high
Method in brief: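 A genetically defined yeast mutant is incubated with the test compound, and its growth is compared to that of the same strain given vehicle.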

[16] = NCI Yeast Anticancer Drug Screen. Data for the rad50 strain (AID 155);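 also: 0% = growth of vehicle-only cultures of the same strain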; conditions: S. cerevisiae rad50 strain growth inhibition, active compounds read high
Method in brief: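 A DNA repair-deficient yeast mutant serves as the test organism; compound-induced growth inhibition is calculated against vehicle-treated cells.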

[17] = at 5.0 µM (retest, dose inferred, filed as 0.5)
[18] = at 50.0 µM (retest, dose inferred, filed as 5.0)

Measured: growth inhibition

CNC(=O)OCc1c(COC(=O)NC)c(C)n(-c2ccc(Br)cc2)c1C
active: [1]; at 100.0 µM 97% | [2]; at 50.0 µM 78% | [5]; at 50.0 µM 85% | [5]; at 100.0 µM 98% | [6]; at 100.0 µM 96% | [7]; at 100.0 µM 97% | [8]; [18] 84% | [8]; at 50.0 µM 86.8% | [9]; at 100.0 µM 96%
inactive: [1]; [17] 22% | [1]; at 11.0 µM -23% | [1]; at 33.0 µM -8% | [1]; [18] 23% | [1]; at 50.0 µM 13% | [2]; [17] 4% | [2]; [18] -61% | [3]; at 1.2 µM -7% | [3]; at 3.7 µM 0% | [3]; at 11.0 µM -1% | [3]; at 33.0 µM -2% | [3]; at 100.0 µM 69% | [4]; [17] 10% | [4]; [18] -81% | [4]; at 50.0 µM 30% | [5]; at 1.2 µM -29% | [5]; at 3.7 µM -18% | [5]; [17] 0% | [5]; at 11.0 µM -18% | [5]; at 33.0 µM 41% | [5]; [18] -63% | [6]; at 1.2 µM -28% | [6]; at 3.7 µM -19% | [6]; at 11.0 µM -19% | [6]; at 33.0 µM -13% | [7]; at 1.2 µM -26% | [7]; at 3.7 µM -13% | [7]; at 11.0 µM 9% | [7]; at 33.0 µM 59% | [8]; [17] 25% | [9]; at 1.2 µM -19% | [9]; at 3.7 µM -12% | [9]; at 11.0 µM -5% | [9]; at 33.0 µM 43%

O=C(O)C1CCCCC1c1c2ccc(=O)cc-2oc2cc(O)ccc12 (stereo unspecified)
inactive: [10]; at 1.2 µM 2% | [10]; at 3.7 µM -3% | [10]; at 11.0 µM 1% | [10]; at 33.0 µM 39% | [11]; at 1.2 µM -24% | [11]; at 3.7 µM -19% | [11]; at 11.0 µM -21% | [11]; at 33.0 µM 12% | [12]; at 1.2 µM 11% | [12]; at 3.7 µM 16% | [12]; at 11.0 µM 16% | [12]; at 33.0 µM 22% | [12]; at 100.0 µM 38% | [13]; at 1.2 µM 15% | [13]; at 3.7 µM 16% | [13]; at 11.0 µM 21% | [13]; at 33.0 µM 46% | [1]; at 1.2 µM -3% | [1]; at 3.7 µM -1% | [1]; [17] 59% | [1]; at 11.0 µM 3% | [1]; at 33.0 µM 17% | [14]; at 1.2 µM -21% | [14]; at 3.7 µM -20% | [14]; at 11.0 µM -18% | [14]; at 33.0 µM 0% | [2]; [17] 10% | [3]; at 1.2 µM 13% | [3]; at 3.7 µM 14% | [3]; at 11.0 µM 12% | [3]; at 33.0 µM 37% | [4]; [17] 43% | [5]; at 1.2 µM 14% | [5]; at 3.7 µM 22% | [5]; [17] 44% | [5]; at 11.0 µM 27% | [5]; at 33.0 µM 55% | [6]; at 1.2 µM -20% | [6]; at 3.7 µM -18% | [6]; at 11.0 µM -7% | [6]; at 33.0 µM 15% | [7]; at 1.2 µM -26% | [7]; at 3.7 µM -21% | [7]; at 11.0 µM -16% | [7]; at 33.0 µM -1% | [15]; at 1.2 µM -17% | [15]; at 3.7 µM -15% | [15]; at 11.0 µM -15% | [15]; at 33.0 µM 13% | [8]; [17] 47% | [9]; at 1.2 µM -12% | [9]; at 3.7 µM -18% | [9]; at 11.0 µM -3% | [9]; at 33.0 µM 25%
active: [10]; at 100.0 µM 93% | [11]; at 100.0 µM 91% | [13]; at 100.0 µM 95% | [1]; [18] 94% | [1]; at 50.0 µM 86.8% | [1]; at 100.0 µM 92% | [14]; at 100.0 µM 92% | [2]; [18] 77% | [2]; at 50.0 µM 89.5% | [3]; at 100.0 µM 94% | [4]; [18] 87% | [4]; at 50.0 µM 86.4% | [5]; [18] 88% | [5]; at 50.0 µM 86.7% | [5]; at 100.0 µM 92% | [6]; at 100.0 µM 94% | [7]; at 100.0 µM 86% | [15]; at 100.0 µM 91% | [8]; [18] 93% | [8]; at 50.0 µM 81.5% | [9]; at 100.0 µM 93%

O=C1C[C@H]2[C@H](c3ccc(Br)cc3)[C@H]3C(=O)c4ccccc4NC(=O)[C@@H]3[C@@]2(O)c2ccccc2N1
inactive: [10]; at 1.2 µM 5% | [10]; at 3.7 µM 7% | [10]; at 11.0 µM 8% | [10]; at 33.0 µM 38% | [10]; at 100.0 µM 33% | [11]; at 1.2 µM 6% | [11]; at 3.7 µM 10% | [11]; at 11.0 µM 11% | [11]; at 33.0 µM 14% | [11]; at 100.0 µM 16% | [12]; at 1.2 µM 0% | [12]; at 3.7 µM 2% | [12]; at 11.0 µM 3% | [12]; at 33.0 µM 3% | [12]; at 100.0 µM 3% | [16]; at 1.2 µM 3% | [16]; at 3.7 µM 6% | [16]; [17] -12% | [16]; at 11.0 µM 9% | [16]; at 33.0 µM 35% | [16]; [18] 14% | [16]; at 100.0 µM 35% | [1]; at 1.2 µM 9% | [1]; at 3.7 µM 11% | [1]; [17] 14% | [1]; at 11.0 µM 15% | [1]; at 33.0 µM 33% | [1]; [18] 19% | [1]; at 100.0 µM 33% | [14]; at 1.2 µM 6% | [14]; at 3.7 µM 9% | [14]; at 11.0 µM 16% | [14]; at 33.0 µM 32% | [14]; at 100.0 µM 27% | [2]; [17] -3% | [2]; [18] 2% | [3]; at 1.2 µM 9% | [3]; at 3.7 µM 16% | [3]; at 11.0 µM 16% | [3]; at 33.0 µM 38% | [3]; at 100.0 µM 38% | [4]; [17] -7% | [4]; [18] 27% | [5]; at 1.2 µM 3% | [5]; at 3.7 µM 7% | [5]; [17] 7% | [5]; at 11.0 µM 9% | [5]; at 33.0 µM 19% | [5]; [18] 56% | [5]; at 100.0 µM 23% | [6]; at 1.2 µM 6% | [6]; at 3.7 µM 11% | [6]; at 11.0 µM 15% | [6]; at 33.0 µM 28% | [6]; at 100.0 µM 30% | [7]; at 1.2 µM 6% | [7]; at 3.7 µM 12% | [7]; at 11.0 µM 14% | [7]; at 33.0 µM 32% | [7]; at 100.0 µM 29% | [15]; at 1.2 µM 8% | [15]; at 3.7 µM 17% | [15]; at 11.0 µM 26% | [15]; at 33.0 µM 44% | [15]; at 100.0 µM 39% | [8]; [17] 36% | [8]; [18] 54% | [9]; at 1.2 µM 6% | [9]; at 3.7 µM 16% | [9]; at 11.0 µM 29% | [9]; at 33.0 µM 52% | [9]; at 100.0 µM 46%
active: [16]; at 50.0 µM 96.8% | [1]; at 50.0 µM 97.8% | [2]; at 50.0 µM 96.4% | [4]; at 50.0 µM 97% | [5]; at 50.0 µM 72% | [8]; at 50.0 µM 97.8%
